# Source: PubChem (National Center for Advancing Translational Sciences (NCATS))
# Compounds with a hit are over-represented: about 19% of the library has one in this group of screens.
# KB-V1 cytotox: kills drug-selected multidrug resistant KB-V1 cells. Potency, µM (top dose mostly 46.1 µM), hits mostly cytotoxic. AID 1347076. 3.4% of 400,000 active. KB-V1 MDR cells viability, CellTiter-Glo, 72 h; note: nearly all actives have a fitted effect of over 60% in size
#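 qHTS viability screen in drug-selected KB-V1 MDR cells: 72 h compound treatment at 37 degrees C, ATP luminescence end point.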
# KB-3-1 tox: KB-3-1 parental cell cytotoxicity | KB-3-1 viability, CellTiter-Glo ATP luminescence, 72 h | Potency, µM (top dose mostly 46.1 µM), most hits filed as cytotoxic | 1.4% of 400,000 active; note: nearly all actives have a fitted effect of over 60% in size
#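 Cytotoxicity in the drug-sensitive parental line KB-3-1 was scored as loss of CellTiter-Glo luminescence following 72 h incubation with compound. Values come from curve fitting of normalized concentration-response data.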
# HT1080 IDH1KD tx: toxicity to HT-1080 IDH1 knockdown cells (counter line); HT-1080 IDH1 knockdown viability, ATP luminescence, 48 h; Potency, µM (titrated, usually from 46.1 µM), without a hit: top-dose activity, negative = toxicity, hits mostly cytotoxic; 2% of 360,000 active; AID 686971;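 note: 0% = DMSO wells and -100% = cell-free medium wells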
#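 Assay cells: HT-1080 with IDH1 knockdown, 750 per well, RPMI/5% FBS. Exposure: 48 h at 37 °C following 2 h pre-incubation. Read: CellTiter-Glo luminescence; fitted concentration-response, curve class assigned.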
# DT40 TDP1 no CPT: qHTS for Inhibitors of human tyrosyl-DNA phosphodiesterase 1 (TDP1): qHTS in cells in absence of CPT. Potency, µM (top dose mostly 46.2 µM), for inactives: at the highest dose activity change, negative = growth inhibition, usual class: inhibitors. DT40 Tdp1-/- hTDP1 cells, no CPT, ATP luminescence, 48 h. 15% of 420,000 active; note: nearly all actives have a fitted effect of over 55% in size
#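 Chicken DT40 Tdp1-/- cells stably complemented with human TDP1 were seeded at 400 cells/well with DMSO in place of 20 nM camptothecin. After compound pinning, cells grew at least 48 hr at 37 °C; viability read by CellTiter-Glo luminescence.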
# HT1080-NT tox: kills 2HG-producing HT-1080-NT fibrosarcoma cells | Potency, µM (series often up to 46.1 µM), without a hit: top-dose activity, negative = less viability, usual class: cytotoxic | 1.6% of 360,000 active | HT-1080-NT fibrosarcoma viability, CellTiter-Glo ATP luminescence, 48 h;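 note: NT is the 2HG producing partner of a matched IDH1 knockdown line; 0% = DMSO-treated cells and -100% = media-only wells without cells; nearly all actives have a fitted effect of over 55% in size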
#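 Luminescent CellTiter-Glo readout after 48 hours of compound exposure at 37 degrees C defined viability of HT-1080-NT cells. Activity was normalized to DMSO wells and cell-free media wells; concentration-response curves were fitted and assigned curve classes.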
# TDP1 cell CPT: DT40-hTDP1 cell growth loss with CPT; chicken DT40 Tdp1-/-;hTDP1 cells + 20 nM CPT, ATP luminescence, 48 h; Potency, µM (titrated, usually from 46.2 µM), without a hit: at the highest dose activity change, negative = growth inhibition, actives largely listed as inhibitors; 12% of 420,000 active; AID 686979; note: nearly all actives have a fitted effect of over 55% in size
#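 Chicken DT40 Tdp1-/- cells stably complemented with human TDP1 were seeded at 400 cells/well in medium containing 20 nM camptothecin, exposed to pin-transferred compounds, and grown at 37 °C for at least 48 hr. Viability was read as ATP luminescence.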
# Starred values were filed as active, the others as inactive; i = inactive; u = inconclusive; x = no result given. Calls come from the whole dose curve; as a rule, active = well fitted curve in the direction sought with a large enough effect; inconclusive = small, poorly fitted or top-dose-only effect, or another doubt; inactive = no such curve, though single readings can be large; an effect the other way counts as inactive or inconclusive. Unless noted, % is set by controls: 0 for no effect and ±100 for the full control effect; potency is the fitted concentration of half-maximal effect.
SMILES,KB-V1 cytotox,KB-3-1 tox,HT1080 IDH1KD tx,DT40 TDP1 no CPT,HT1080-NT tox,TDP1 cell CPT
Cc1cccc(C)c1Nc1nnc(SCc2nc3ccccc3s2)s1,16.4µM*,i,-1.8%,-25.5%,-2.0%,-11.0%
O=C(COC(=O)c1cc(-c2ccccc2)nc2c(Cl)cccc12)c1ccc(F)cc1,i,i,x,u,x,-29.9%
O=S1(=O)N[C@@H](Cc2ccccc2)COc2cc(N3CCN(Cc4ccccc4F)CC3)ccc21,i,i,3.3%,20.6µM*,-3.3%,-29.5%
CC(C)Oc1cc(F)ccc1-c1cc(C(=O)Nc2ccccc2)[nH]n1,i,i,2.7%,23.1µM*,-13.4%,u
CCNC(=O)C1(C)CCCN1C(=O)c1ccc(C#N)cc1 (centres undefined),i,i,u,-5.1%,19.6%,-12.4%
CNC(=O)c1ccsc1NC(=O)c1ccc(S(=O)(=O)N2CCCc3ccccc32)cc1,u,8.2µM*,-3.2%,20.6µM*,-14.2%,20.6µM*
CC(/C=N/N1CCN(c2ccc(C)cc2)CC1)=C\c1ccccc1,i,i,6.0%,-7.0%,5.1%,7.2%
CCCCCN(C(=O)CCC(=O)OC(C)C(=O)Nc1ccccc1C)c1c(N)n(CCCC)c(=O)[nH]c1=O (centres undefined),i,i,-3.5%,-1.7%,2.4%,2.4%
CC1=NC(Nc2nc(C)c3ccccc3n2)=NC(C)(C)C1,u,u,1.5%,16.4µM*,-1.1%,20.6µM*
O=C(N(Cc1ccccc1)c1ccccn1)C12CC3CC(CC(C3)C1)C2,u,i,-13.9%,16.4µM*,-16.1%,25.9µM*
CCc1ccc(C(=O)NNC(=O)OC)cc1,i,i,4.9%,29.1µM*,20.1%,u
Cc1ccc(S(=O)(=O)c2cc3c(=O)n4ccccc4nc3n(C3CCCCC3)c2=N)cc1,i,i,2.1%,20.6µM*,-6.9%,u
Cc1cc(Br)ccc1NC(=O)c1cc2c(=O)n(C)c3cc(Cl)ccc3c2s1,i,i,x,u,x,u
CCn1c(CNC(=O)c2ccc(OC)cc2)nnc1SCC(=O)Nc1ccc(OC)cc1,i,i,x,-9.0%,x,-2.7%
COc1ccc(C(=O)c2cc([N+](=O)[O-])ccc2N2CCN(C)CC2)cc1,6.51µM*,2.91µM*,5.17µM*,3.26µM*,2.59µM*,2.59µM*
N#Cc1ccc(Nc2nc(-c3ccc(O)cc3O)cs2)cc1C(F)(F)F,u,u,u,10.3µM*,u,13µM*
CN(C)c1ccc(CNn2cnnc2SCC(=O)NC(C)(C)C)cc1,i,i,-0.3%,-6.8%,1.7%,5.7%
Cc1cc(O)c(Oc2cc(C)cc(O)c2O)c(O)c1,i,i,u,5.17µM*,u,4.61µM*
CCC(C)(C)c1ccc(OCCCC[n+]2ccc(C)cc2)c(C(C)(C)CC)c1,i,11.6µM*,u,1.16µM*,u,2.31µM*
CCN(C(=O)C1CCCN(c2ncnc3c2nc2n3CCCCC2)C1)c1cccc(Cl)c1 (centres undefined),i,i,-10.2%,10.3µM*,u,20.6µM*
Cc1ccc(OCCn2cc(C(=S)N3CCCC3)c3ccccc32)cc1C,5.17µM*,5.8µM*,7.31µM*,4.11µM*,u,8.2µM*
COc1ccc(/C(C)=N/NC(=S)NCCc2ccccc2)cc1,i,i,0.1%,u,5.0%,u
COc1cc2c(-c3ccc(O)cc3)nc3c(c(C)nn3-c3ccccc3)c2cc1OC,3.66µM*,u,-25.9%,18.4µM*,-19.4%,11.6µM*
N#CN=c1snc(-c2ccccc2)n1-c1ccc(Br)cc1,i,u,x,u,x,u
COc1ccc(C(=O)C[n+]2cc(Br)cc3ccccc32)cc1,i,i,x,22.4µM*,x,u
SMILES,KB-V1 cytotox,KB-3-1 tox,HT1080 IDH1KD tx,DT40 TDP1 no CPT,HT1080-NT tox,TDP1 cell CPT
O=C1c2oc3ccccc3c(=O)c2C(c2cccc(Cl)c2)N1c1ccccn1 (centres undefined),x,x,x,u,x,16.8%
COc1ccc(C(=O)NCC2OCCc3ccccc32)cc1OC (centres undefined),i,i,2.1%,-0.3%,-2.6%,-4.9%
O=C(CN1C(=O)/C(=C\c2cccc(F)c2)Oc2ccccc21)N1CCN(c2ccccn2)CC1,i,u,5.1%,u,15.8%,u
Cc1ccc(-c2cc(C(F)(F)F)n3nc(C(=O)NCC45CC6CC(CC(C6)C4)C5)cc3n2)cc1,u,i,x,-19.5%,x,-14.5%
CCOC(=O)C1CCN(C(=O)C2CCN(C3=NS(=O)(=O)C(c4ccc(C)c(C)c4)=C3C)CC2)CC1,i,i,x,u,x,16.4µM*
COc1ccc(NC(=S)N(Cc2cccnc2)Cc2ccco2)cc1,u,i,12.3%,-15.2%,15.4%,2.2%
COc1cccc(/C=N/NC(=O)c2[nH]c(C)c(C(=O)N/N=C/c3cccc(OC)c3O)c2C)c1O,i,u,-28.8%,3.26µM*,-21.3%,5.17µM*
Cc1ccc(S(=O)(=O)n2c(C)nc3ccccc32)cc1,i,i,1.9%,-4.1%,-1.4%,-5.9%
CN(CC(=O)Nc1ccc(Cl)c(Cl)c1)CC(=O)N1CCc2ccccc21,i,i,u,u,u,-21.3%
COc1cccc(CNC(=O)c2cc3oc4ccccc4c3n2C)c1OC,6.51µM*,u,u,-24.6%,u,-13.8%
Cc1nc2cccnc2n1C1CCN(C(=O)Nc2ccccc2C(F)(F)F)CC1,i,i,x,6.1%,x,0.2%
CCC(C)NC(=O)c1cnn2c1NC(c1cccs1)CC2C(F)(F)F (centres undefined),i,i,-3.3%,-28.4%,-6.1%,-10.0%
O=C(CN1C(=O)CCc2cc(S(=O)(=O)N3CCOCC3)ccc21)NCc1ccccc1,i,i,x,-0.1%,x,7.3%
COc1ccc(CNC(c2ccccc2)c2ccc(Cl)cc2)cc1 (centres undefined),i,i,-25.7%,16.4µM*,-26.2%,u
